# Activity calls are given as the source filed them. Unless noted, no rule for the calls is given here.
# Experiments:
# [1] = system: Wnt5a (protein binding on small-molecule microarray); experiment: small molecules binding Wnt5a protein – biophysical, small-molecule microarray, 635/667 nm fluorescence, primary screen (AID 1142); details: 635 nm fluorescence, higher = more signal;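 also: fluorescence read at 667 nm with signal to noise per printed feature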
# [2] = ATP-based viability of Huh7 replicon cells – cell-based, CellTiter-Glo luminescence, basal, 48 h, cytotoxicity control for HCV replication inhibitor project, primary screen (AID 1143); details: higher = more signal, called active from +8 up or from −8 down;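 also: Huh7 hepatoma cells carrying a hepatitis C replication reporter with no stimulus; test concentration not given here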
# [3] = Pseudomonas biofilm growth suppression – PAO1 strain, BacTiter-Glo luminescence, LB-PBS, primary screen (AID 1144); details: P. aeruginosa PAO1 biofilm, 12 h, higher = more signal
# [4] = basal CRE-LacZ reporter activity in PC12 – cell-based, unstimulated, primary screen (AID 1145); details: no forskolin, luminescence, 4.5 h, higher = more signal, called active from +8 up or from −8 down
# [5] = forskolin-driven CRE-LacZ activity in PC12 – cell-based, CRE-LacZ reporter, forskolin-stimulated, primary screen (AID 1146); details: luminescence, 4.5 h, higher = more signal, called active from +8 up or from −8 down;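 also: PC12 cells with 6xCRE LacZ reporter stimulated by forskolin 10 µM; beta-galactosidase reporter signal reflecting CREB driven transcription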
# [6] = molecular target: Streptavidin (Streptomyces avidinii) (UniProt P22629); experiment: compounds binding control protein streptavidin – biophysical, small-molecule microarray, 635/667 nm fluorescence, artefact control for SMM compound annotation, primary screen (AID 1147); details: higher = more signal;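 also: signal reflects streptavidin binding to arrayed compounds as a control protein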
# Streptavidin (Streptomyces avidinii), sequence (P22629 whole entry, looked up): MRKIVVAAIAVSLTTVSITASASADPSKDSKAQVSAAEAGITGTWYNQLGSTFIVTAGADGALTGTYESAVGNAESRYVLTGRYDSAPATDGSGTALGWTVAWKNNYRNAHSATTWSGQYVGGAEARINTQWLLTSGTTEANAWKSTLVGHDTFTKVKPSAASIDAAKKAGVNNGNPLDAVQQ
# [7] = probe aInhba binding on compound microarray – biochemical, small-molecule microarray, 635/667 nm fluorescence, primary screen (AID 1148); details: higher = more signal;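 also: score merges 667nm spot fluorescence with signal-to-noise for antibody binding to printed compounds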
# [8] = molecular target: Torsin-1A (Homo sapiens) (UniProt O14656); experiment: TOR1A wild-type binding on microarray – cell lysate, small-molecule microarray, lysate, 635/667 nm, primary screen (AID 1149); details: COS7 hTOR1A-WT lysate, 635 nm fluorescence, higher = more signal
# Torsin-1A (Homo sapiens), sequence (O14656 whole entry, looked up): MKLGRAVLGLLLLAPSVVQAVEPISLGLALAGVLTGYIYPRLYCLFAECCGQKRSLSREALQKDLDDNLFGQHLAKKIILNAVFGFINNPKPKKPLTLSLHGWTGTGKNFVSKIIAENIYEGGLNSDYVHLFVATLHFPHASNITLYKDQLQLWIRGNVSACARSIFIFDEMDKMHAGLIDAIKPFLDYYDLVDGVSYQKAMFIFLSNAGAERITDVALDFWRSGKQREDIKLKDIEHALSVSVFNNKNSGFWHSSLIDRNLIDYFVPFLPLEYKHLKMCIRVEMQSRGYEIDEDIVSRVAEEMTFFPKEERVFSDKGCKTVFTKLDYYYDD
# [9] = molecular target: Torsin-1A (Homo sapiens) (UniProt O14656); experiment: torsin A mutant lysate binding on microarrays – cell lysate, small-molecule microarray, COS7 lysate, 635/667 nm fluorescence, primary screen (AID 1150); details: COS7 hTOR1A mutant lysate, 635 nm fluorescence, higher = more signal;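 also: score pools 667 nm emission and signal to noise measuring lysate protein binding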
# [10] = system: Sonic hedgehog protein (Shh); experiment: Sonic hedgehog microarray binding compounds – biochemical, small-molecule microarray, 635/667 nm fluorescence, primary screen (AID 1151); details: 635 nm fluorescence, higher = more signal;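 also: Shh protein binding to compounds spotted on small-molecule microarray slides; score combines spot fluorescence intensity with signal-to-noise across triplicate slides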
# [11] = optical density shifts of acrAB sulA E. coli – strain DRC41, OD650, 48 h, E. coli filamentation inducer project, primary screen (AID 1152); details: higher = more signal, called active from +8 up or from −8 down;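 also: E. coli MC1000 strain DRC41 lacking acrAB efflux pump and sulA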
# [12] = probe aLefty1 binding on compound microarray – biochemical, small-molecule microarray, 635/667 nm fluorescence, primary screen (AID 1153); details: higher = more signal;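 also: score merges spot fluorescence with signal-to-noise ratio from the scanned slide images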
# [13] = plasmodial surface anion channel blockers, osmotic lysis – cell-based, P. falciparum Indochina, OD700, 1 h, primary screen (AID 1154); details: P. falciparum Indochina infected RBC osmotic lysis, higher = more signal, called active from +8 up or from −8 down
# [14] = plasmodial surface anion channel blockers, osmotic lysis – cell-based, P. falciparum Indochina, OD700, 2 h, primary screen (AID 1155);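 also: lysis reports solute entry through the parasite surface anion channel PSAC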; details: P. falciparum Indochina infected erythrocytes, higher = more signal, called active from +8 up or from −8 down
# [15] = changes in parasitized red cell lysis, either direction – P. falciparum Indochina, OD700, 3 h, PSAC antagonist project, primary screen (AID 1156); details: P. falciparum-infected erythrocytes, osmotic lysis, higher = more signal, called active from +8 up or from −8 down
# [16] = plasmodial surface anion channel blockers, osmotic lysis – cell-based, P. falciparum Indochina, OD700, 18 h, primary screen (AID 1157); details: P. falciparum Indochina infected erythrocytes, osmotic lysis OD700, 18 h; higher = more signal, called active from +8 up or from −8 down
# [17] = S6 kinase pathway phospho-S6 level changes – cell-based, A549, cytoblot, luminescence, serum-stimulated, primary screen (AID 1158); details: 5 h, higher = more signal;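 also: serum-stimulated A549 lung adenocarcinoma cells; signal is phosphorylated S6 detected by cytoblot immunostaining with HRP secondary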
# [18] = molecular target: NADPH oxidase 2 (Homo sapiens) (UniProt P04839); experiment: compounds shifting NOX2 Amplex Red fluorescence – cell-based, HEK293-NOX2, PMA-stimulated, NOX inhibitor project, primary screen (AID 1159); details: 45 min, higher = more signal, called active from +8 up or from −8 down; also: test concentration not given here
# NADPH oxidase 2 (Homo sapiens), sequence (P04839 whole entry, looked up): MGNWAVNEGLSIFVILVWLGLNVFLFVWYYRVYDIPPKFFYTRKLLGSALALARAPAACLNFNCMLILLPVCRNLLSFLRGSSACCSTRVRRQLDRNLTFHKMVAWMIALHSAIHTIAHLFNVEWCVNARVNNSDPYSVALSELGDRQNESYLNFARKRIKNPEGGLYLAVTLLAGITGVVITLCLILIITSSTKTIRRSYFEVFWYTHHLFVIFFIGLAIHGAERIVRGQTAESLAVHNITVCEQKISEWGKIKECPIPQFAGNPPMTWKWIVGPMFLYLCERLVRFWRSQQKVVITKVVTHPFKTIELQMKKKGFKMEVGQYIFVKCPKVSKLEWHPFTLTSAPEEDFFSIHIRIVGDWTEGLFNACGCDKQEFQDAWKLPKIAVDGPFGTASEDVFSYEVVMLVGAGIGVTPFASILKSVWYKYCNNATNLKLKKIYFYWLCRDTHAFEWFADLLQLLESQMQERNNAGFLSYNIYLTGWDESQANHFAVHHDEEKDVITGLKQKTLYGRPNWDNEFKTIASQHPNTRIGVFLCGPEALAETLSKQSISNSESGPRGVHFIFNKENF
# [19] = molecular target: NADPH oxidase 4 (Homo sapiens) (UniProt Q9NPH5); experiment: compounds shifting NOX4 Amplex Red fluorescence – cell-based, HEK293-NOX4, tetracycline-induced, NOX inhibitor project, primary screen (AID 1160); details: HEK293-NOX4, Amplex Red H2O2 fluorescence, 45 min; higher = more signal, called active from +8 up or from −8 down
# NADPH oxidase 4 (Homo sapiens), sequence (Q9NPH5 whole entry, looked up): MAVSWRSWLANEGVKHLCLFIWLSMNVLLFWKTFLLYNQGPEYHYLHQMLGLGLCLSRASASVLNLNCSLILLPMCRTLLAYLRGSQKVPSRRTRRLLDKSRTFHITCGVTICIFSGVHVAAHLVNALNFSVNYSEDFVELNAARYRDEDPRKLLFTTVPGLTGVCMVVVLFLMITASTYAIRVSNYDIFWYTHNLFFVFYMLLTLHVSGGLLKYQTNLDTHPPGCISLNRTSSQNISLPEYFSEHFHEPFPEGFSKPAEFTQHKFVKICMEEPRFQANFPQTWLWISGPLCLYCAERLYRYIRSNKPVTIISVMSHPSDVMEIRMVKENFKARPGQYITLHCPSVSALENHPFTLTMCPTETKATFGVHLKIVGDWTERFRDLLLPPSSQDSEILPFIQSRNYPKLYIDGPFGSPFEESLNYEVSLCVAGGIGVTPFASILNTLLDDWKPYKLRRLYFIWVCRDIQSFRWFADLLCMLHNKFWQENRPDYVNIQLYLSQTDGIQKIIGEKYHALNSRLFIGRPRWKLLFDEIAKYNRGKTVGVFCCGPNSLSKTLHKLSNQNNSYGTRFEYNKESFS
# [20] = molecular target: NADPH oxidase 5 (Homo sapiens) (UniProt Q96PH1); experiment: compounds shifting NOX5 Amplex Red fluorescence – cell-based, HEK293-NOX5, NOX inhibitor project, primary screen (AID 1161); details: HEK293-NOX5, ionomycin, 45 min, higher = more signal
# NADPH oxidase 5 (Homo sapiens), sequence (Q96PH1 whole entry, looked up): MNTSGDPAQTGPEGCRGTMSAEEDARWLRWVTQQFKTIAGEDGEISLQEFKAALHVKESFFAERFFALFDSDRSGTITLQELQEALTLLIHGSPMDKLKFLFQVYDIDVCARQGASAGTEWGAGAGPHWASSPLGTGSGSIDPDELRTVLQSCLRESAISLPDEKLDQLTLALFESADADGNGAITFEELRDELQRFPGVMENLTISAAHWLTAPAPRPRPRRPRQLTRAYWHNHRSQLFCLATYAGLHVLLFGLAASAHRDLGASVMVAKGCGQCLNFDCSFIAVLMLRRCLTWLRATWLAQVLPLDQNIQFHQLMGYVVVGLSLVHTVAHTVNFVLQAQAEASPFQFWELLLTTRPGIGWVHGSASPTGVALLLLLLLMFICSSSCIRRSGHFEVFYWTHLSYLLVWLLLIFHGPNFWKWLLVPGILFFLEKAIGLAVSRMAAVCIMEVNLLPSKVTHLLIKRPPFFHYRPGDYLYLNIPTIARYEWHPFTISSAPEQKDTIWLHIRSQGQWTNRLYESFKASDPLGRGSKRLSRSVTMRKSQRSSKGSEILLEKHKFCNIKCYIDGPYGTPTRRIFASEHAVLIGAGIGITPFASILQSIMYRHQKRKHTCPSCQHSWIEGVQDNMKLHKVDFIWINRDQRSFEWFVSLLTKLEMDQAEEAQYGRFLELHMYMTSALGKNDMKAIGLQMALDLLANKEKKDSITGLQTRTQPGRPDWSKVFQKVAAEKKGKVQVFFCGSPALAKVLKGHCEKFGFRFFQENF
SMILES,composite z-score [1],z-score [2],z-score [3],z-score [4],z-score [5],composite z-score [6],composite z-score [7],composite z-score [8],composite z-score [9],composite z-score [10],z-score [11],composite z-score [12],z-score [13],z-score [14],z-score [15],z-score [16],z-score [17],z-score [18],z-score [19],z-score [20]
CO[C@H]1COC(=O)CC=C[C@H](C)[C@@H](OC)COC(=O)[C@@H](C)NC(=O)CC=C[C@@H]1C,0.0073,-1.42 (inactive),-1.15 (inactive),-0.0824 (inactive),0.123 (inactive),-0.343,-0.233,3.05,2.16,2.14,0.0321 (inactive),-0.152,-0.848 (inactive),-0.863 (inactive),-0.372 (inactive),-1.99 (inactive),1.03,-0.22 (inactive),0.403 (inactive),-0.0966
CCCNC(=O)OC[C@H]1O[C@H](CCON=Cc2ccc(C(=O)N3[C@H](c4ccc(C)cc4)[C@@H](C)CC[C@H]3C(=O)OC)cc2)C=C[C@@H]1Oc1ccc(OC)cc1,0.157,-1.73 (inactive),0.0699 (inactive),2.55 (inactive),1.16 (inactive),0.0335,-0.105,0.436,0.853,0.396,0.33 (inactive),-0.16,1.21 (inactive),0.674 (inactive),0.0952 (inactive),0.612 (inactive),-0.619,0.725 (inactive),0.611 (inactive),0.393
C[C@@H]1CC[C@H]2C(=O)O[C@@H](Cc3ccccc3)CN2[C@H]1c1ccc(Br)cc1,-0.0729,-0.309 (inactive),0.502 (inactive),0.583 (inactive),-0.143 (inactive),-0.0253,-0.133,0.433,0.533,0.656,-0.28 (inactive),-0.148,2.26 (inactive),0.935 (inactive),0.277 (inactive),0.563 (inactive),-0.536,-0.251 (inactive),-0.286 (inactive),-0.621
CCN1C(=O)[C@@H]2[C@H]3C(=CC[C@@H]2C1=O)C1(OCCCO1)[C@H]1O[C@H]1[C@H]3O,0.36,-8.11 (active),0.291 (inactive),0.196 (inactive),23.3 (active),1.13,0.0513,0.616,1.09,0.956,-0.721 (inactive),0.167,27.2 (active),12.1 (active),1.38 (inactive),1.18 (inactive),-0.295,0.104 (inactive),-5.5 (inactive),-5.86
CCOC(=O)[C@H](Cc1ccccc1)NC(=O)CCC1CC(OC(=O)NCc2cccc3ccccc23)CC2(CCCC(COC(=O)NCc3ccccc3)O2)O1 (stereo not given in full),0.0636,-5.15 (inactive),-1.29 (inactive),-0.977 (inactive),2.01 (inactive),0.376,-0.0259,-0.347,0.0167,0.58,-1.32 (inactive),0.0935,4.71 (inactive),0.55 (inactive),-0.562 (inactive),-0.2 (inactive),3.91,-1.59 (inactive),-1.2 (inactive),-1.7
CCOC(=O)[C@H](Cc1ccccc1)NC(=O)CCC1CC(OC(=O)NCCc2ccc(F)cc2)CC2(CCCC(COC(=O)NCc3ccccc3)O2)O1 (stereo not given in full),0.0738,-0.471 (inactive),0.0402 (inactive),0.824 (inactive),1.63 (inactive),0.606,0.0074,0.409,0.129,0.952,-0.713 (inactive),-0.152,-0.623 (inactive),-0.567 (inactive),-0.857 (inactive),-0.144 (inactive),0.0765,-0.0815 (inactive),1.21 (inactive),0.616
COC(=O)CC=C[C@@H](C)[C@@H](C=NOC(C)CN1CCCc2nc(C)c(C)cc21)OC (stereo not given in full),0.17,0.431 (inactive),0.764 (inactive),-0.64 (inactive),0.632 (inactive),1.21,0.098,0.254,0.0852,0.655,-0.4 (inactive),-0.202,0.378 (inactive),0.633 (inactive),-0.17 (inactive),0.538 (inactive),-0.77,-0.0618 (inactive),-0.14 (inactive),0.372
CO[C@@H]1COC(=O)[C@@H]2CCCN2C(=O)[C@@H](C)COC(=O)CC=C[C@H]1C,0.667,-0.193 (inactive),-1.09 (inactive),1.03 (inactive),0.828 (inactive),0.119,-0.0427,0.826,0.962,0.895,-0.481 (inactive),0.0553,0.202 (inactive),-0.116 (inactive),0.601 (inactive),0.0246 (inactive),-0.641,-0.48 (inactive),0.393 (inactive),0.0919

# — PubChem BioAssay
